Out of some 190,000 compounds screened, about 930 (0.49%) were called active. Some of the results follow. Results with a measured potency or affinity are listed apart. A number with no mark means an inactive call.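 The calls were made as follows: active = z-score of insulin promoter reporter brightness in nuclei below -3 at 5 µM, with at least 500 cells counted; inconclusive = wells with under 500 cells, flagged as toxic or sparse; inactive = the rest.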
Test: decrease of insulin promoter-GFP reporter – imaging, high-content screening, mouse beta cells (AID 1628)
Conditions: MIN6 insulin promoter GFP reporter, at 5 µM, hits give low values

SMILES	z-score
CCOC(=O)c1nnn(-c2nonc2N)c1-c1ccc(OC)cc1	-5.06 (active)
Cc1ccc(-n2ncc(Br)c(Br)c2=O)cc1	-4.97 (active)
CC(=O)C1=C(C)NC(SCC(=O)c2ccc(Cl)c(Cl)c2)=C(C#N)C1c1ccco1 (stereo not given)	3.16
Cc1cc(C)n(C(=O)CCC2COc3ccccc3O2)n1 (stereo not given)	3.53
O=c1[nH]c(/C=C/c2ccccc2OC(F)F)nc2c1cnn2-c1ccccc1	3.2
Cc1csc(NC(=O)c2sc3nc(-c4cccs4)ccc3c2N)n1	4.58
O=C(Nc1ccc(N2CCN(C(=O)c3ccco3)CC2)c(Cl)c1)c1cc2ccccc2o1	-5.03 (active)
CCN(CC)c1ccc2cc(-c3nnc(-c4ccccc4)o3)c(=O)oc2c1	15.1
CCCN1CC=C2C(C#N)=C(N)C(C#N)(C#N)C(c3cc(OC)ccc3OC)C2C1 (stereo not given)	15.3
CCN(CC)c1ccc(C(=O)N/N=C/c2ccc(N3CCOCC3)cc2)cc1	3.38
COC(=O)c1[nH]c2ccc(F)cc2c1NC(=O)CCN1CCN(Cc2ccc3c(c2)OCO3)CC1	-3.4 (active)
COCCCNc1c2c3c(cccc3[nH]c1=O)C(=O)c1ccccc1-2	13.6
COC(=O)c1sc(NC(=O)c2ccco2)nc1C	1.53
CCN1CCN(c2ncc3c(n2)CC(c2cc(OC)c(OC)c(OC)c2)CC3=O)CC1 (stereo not given)	-3.96 (active)
CCN(CC)c1ccc(/C=N/N2CCN(Cc3ccc(Cl)cc3)CC2)c(O)c1	-5.88 (active)
O=C(OCN1C(=O)c2ccccc2C1=O)c1ccco1	-1.25
CC(C)Cn1c(N)c(C(=O)COC(=O)c2ccc3c(c2)OCCO3)c(=O)n(C)c1=O	-4.98 (active)
CC(=O)OC(C(=O)NCc1ccc(F)cc1)c1ccccn1 (stereo not given)	3.91
Cc1nnsc1C(=O)N/N=C/c1ccc2ccccc2c1O	-4.07 (active)
Cc1cc(C(=O)NCC(=O)OCC(=O)N2CCCCCC2)ccc1[N+](=O)[O-]	-3.78 (active)
O=C(C1CCC1)N1CCc2cc(S(=O)(=O)NCCN3CCN(c4ccccc4F)CC3)ccc21	-4.42 (active)
CC(C)(C)C(=O)/C=c1\s/c(=C\c2ccc(-c3ccc([N+](=O)[O-])cc3)o2)c(=O)n1CC(=O)NC(N)=O	17.1
c1ccc2c(c1)CCN(CCCNc1nc3ccccc3n3cnnc13)C2	-3.05 (active)
CCCCCn1nc(-c2ccccc2)c2nc3ccccc3nc21	4.99

SMILES	z-score
COc1ccc2c(c1)sc1nc(-c3ccccc3)cn12	-7.22 (active)
COc1cccc(N2CCN(c3ncccn3)CC2)c1	3.1
CCNc1ccc2noc3c2c1C(=O)c1ccccc1-3	4.91
CCOC(=O)CSc1nc2ccc(Nc3nc(N4CCOCC4)nc(N4CCOCC4)n3)cc2s1	-0.17
CCCNc1c(F)c(F)c2c(C)c3ccccc3nc2c1F	5.94
CCN(CC)c1ccc(/C=C2/SC(=O)N(C(C)C)C2=O)o1	17.3
Oc1[nH]c2c(Cl)cc(Cl)cc2c1N=NC(=S)NCC1CCCO1 (stereo not given)	-3.65 (active)
O=C(NCCN1CCCC1)C1(S(=O)(=O)c2ccc(Cl)cc2)CC1	3.06
N#Cc1c(-c2ccco2)cc(C2CC2)nc1SCC(=O)c1ccccc1	5.22
O=C(/C=C/c1ccc2ccccc2n1)c1cc(Br)ccc1O	4.36
COc1ccc(NC(=O)c2sc3nc(-c4cccnc4)ccc3c2N)cc1	6.04
CCC(C)(C)n1nnnc1CN(Cc1ccco1)Cc1cc2cc3c(cc2[nH]c1=O)OCO3	-2.22
Cc1cccc2sc(NNC(=O)c3ccc4c(c3)OCCO4)nc12	3.4
COc1ccccc1N1CCN(CC(O)COc2ccc(S(=O)(=O)N3CCOCC3)cc2)CC1 (stereo not given)	-3.8 (active)
COc1ccc2c(c1OC)C(=O)OC2	0.33
COc1ccc(N2CCN(C(=O)CSc3nc4c(c(=O)n(C)c(=O)n4C)n3C(C)C)CC2)cc1	-3.09 (active)
CSC1=NC(C)(C)CC2(C)Nc3ccccc3N12 (stereo not given)	-3.03 (active)
Cc1nn(-c2ccccc2)c(C)c1/C=N/NC(=O)CSc1nnc(SCc2ccccc2Cl)s1	-3.39 (active)
O=c1[nH]c2ccccc2c(O)c1O	-0.06
Cc1cc(C)c(C#N)c(SCC2COc3ccccc3O2)n1 (stereo not given)	3.48
CC(C)(CNS(=O)(=O)c1ccc(Cl)cc1)N1CCCCC1	3.62
COCCn1c(CN2CCN(c3ccc(OC)cc3)CC2)nc2c1c(=O)n(C)c(=O)n2C	-7.6 (active)
CCCCSc1nnc(CCCCCNC(=O)OC(C)(C)C)o1	-4.83 (active)
CCOC(=O)N1CCC(NC(=O)c2cc(C(=O)Nc3ccc(OC)c(OC)c3)ccc2CO)CC1	3.42

SMILES	z-score
Oc1ccc2ccccc2c1N=Nc1ccccn1	-8.6 (active)
COc1cc2c(cc1OC)-c1nncn1C(C)(C)C2	3.76
CCC(=O)NC(c1cccs1)c1cc(Cl)c2cccnc2c1O (stereo not given)	-4.24 (active)
CC1CCc2cc(F)ccc2N1C(=O)c1ccc2c(c1)OCO2 (stereo not given)	-4.9 (active)
O=C1S/C(=C\c2ccc(N3CCOCC3)o2)C(=O)N1Cc1c(F)cccc1Cl	14.9
O=C(CNC(=O)c1ccco1)OCC(=O)c1ccccc1	4.35
CCOC(=O)N1CCN(S(=O)(=O)c2ccc3c(c2)oc(=O)n3C)CC1	3.1
COc1ccc(OC)c(C(c2nnnn2C2CCCC2)N2CCN(c3ccccc3F)CC2)c1 (stereo not given)	-4.67 (active)
Cc1ccc(-c2nnc(N3CCN(C(=O)c4ccco4)CC3)c3ccccc23)cc1	-4.39 (active)
Cc1cc2ccccn2c1C(=O)c1ccncc1	-8.28 (active)
COC(=O)c1[nH]c2ccc(C)cc2c1NC(=O)CCN1CCN(Cc2ccc3c(c2)OCO3)CC1	-3.87 (active)
CCCc1n[nH]c2c1C(=O)C(C(=O)OC)C(C)(C)C2 (stereo not given)	3.65
COc1ccc(-n2c(C)cc(C(=O)CSc3nn4c(=O)c(C(C)(C)C)nnc4s3)c2C)cc1	-4.21 (active)
O=C1C=C(c2ccccc2)C[C@H](c2cccs2)[C@H]1n1nnc([N+](=O)[O-])n1	-3.36 (active)
CC(=O)C1=C(C)Nc2ncnn2C1c1ccc(Cl)cc1Cl (stereo not given)	3.45
CCN1CCN(C2=CC3=CC(=C(C#N)C#N)CCC3CC2)CC1 (stereo not given)	16.6
CCCOc1ccc2ccccc2c1/C=N/n1c(C)nnc1-n1nc(C)cc1C	-4.98 (active)
Cc1ccc(N2CCN(C3=NC(=O)/C(=C\c4cccs4)S3)CC2)cc1	-4.27 (active)
O=C(CN1CCN(Cc2ccc(Cl)cc2)C1=O)NCCCN1CCN(c2ccc(F)cc2)CC1	-4.01 (active)
O=c1oc2c(CN3CCCCC3)c(O)ccc2cc1-c1nc2ccccc2[nH]1	3.57
CCn1nnc2sc3c(c2c1=O)CCC(C)C3 (stereo not given)	3.59
CCCN1C(=O)c2ccccc2NC1c1ccc(C)cc1 (stereo not given)	2.64
Cc1ccc(C(=O)NCCn2c(N)c(C#N)c3nc4ccccc4nc32)cc1	4.08
O=C(N/N=C/c1ccc(O)cc1O)c1ccc(CN2C(=O)c3cccc4cccc2c34)cc1	-3.91 (active)

SMILES	z-score
CC(=O)Oc1ccc2c(=O)c(-c3ccccc3)c(C)oc2c1	-0.21
Cc1cc(NC(=O)c2cccc(S(=O)(=O)N3CCCCCC3)c2)n(-c2ccccn2)n1	-3.67 (active)
CCC(=O)N1CCCc2cc(S(=O)(=O)N3CCN(c4ccccc4F)CC3)ccc21	-5.64 (active)
CC(C)(CO)C(O)C(=O)NCCC#N (stereo not given)	-1.31
COc1ccc(-c2c[n+](CC(=O)N3c4ccccc4Sc4ccccc43)c3n2CCC3)cc1	-3.33 (active)
Cc1ccc(NS(=O)(=O)c2cc([N+](=O)[O-])ccc2N/N=C/c2sc(N3CCOCC3)nc2-c2ccccc2)c(C)c1	11
COc1ccc(N(C(=O)Cc2cccs2)C2C=CS(=O)(=O)C2)cc1 (stereo not given)	3.14
COCCN(CCOC)Cc1cc(=O)oc2cc3c(cc12)CCC3	3.14
CCOC(=O)CC1C(=O)NCCN1S(=O)(=O)c1ccc(Cl)cc1Cl (stereo not given)	3.29
COc1ccccc1-n1c(N)cc(=O)nc1SCC(=O)Nc1cc(C)on1	2.37
COc1ccccc1N1C(=O)CC(Sc2n[nH]c(-c3cccc(C)c3)n2)C1=O (stereo not given)	-5.2 (active)
COC(=O)c1ccccc1NC(=O)Cn1cnc2cc(C)c(C)cc21	-3.24 (active)
N#Cc1ccc(-c2ccc(Cl)cc2)nc1SCC(=O)c1cccc(Cl)c1	6.91
CC1=NNC(=O)C1CCC(=O)N/N=C/c1ccc(C)cc1 (stereo not given)	3.3
COc1ccc(N(C)S(=O)(=O)c2cccc(C(=O)Nc3nc4ccccc4[nH]3)c2)cc1	-3.07 (active)
COc1ccc(-c2cc(C(F)(F)F)nc(SCC(=O)NCCN3CCOCC3)n2)cc1OC	0.28
CN1CC=C2C(C#N)=C(N)C(C#N)(C#N)C(Cc3ccccc3)C2C1 (stereo not given)	3.5
C=CCSc1nnc(NC(=O)c2cccc(S(=O)(=O)N3CCOCC3)c2)s1	3.22
O=C(c1ccc2c(c1)OCO2)N1CCCC1	8.93
CN(C)c1ccc(/C=C2\SC(=S)N(Nc3ncc(C(F)(F)F)cc3Cl)C2=O)cc1	4.86
CN1CCN(C(=O)/C(=C\c2cccs2)NC(=O)c2cccs2)CC1	6.06
C[N+](C)(C)CCCNC(=O)c1ccc(/C=N/O)nc1	0.8
CCC(C)NS(=O)(=O)c1ccc(NC(=O)Cc2ccc(OC)cc2)cc1 (stereo not given)	-3.19 (active)
